Mtb betalactam = beta-lactam sensitization of Mtb H37Rv | M. tuberculosis H37Rv growth with meropenem, percent inhibition | inhibition, % at 25 µM | actives 0.27% (n = 330,000); call rule not given here;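 note: growth measured after seven days incubation then overnight dye step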
RecA splice inh = blocks M. tuberculosis RecA intein splicing; P9WHJ3; cell-free RecA intein splicing, fluorescence; AID 2221; inhibition, % (concentration not given with the values); actives 0.75% (n = 290,000); in the data active = inhibition above about 30%
Target sequence (P9WHJ3 whole entry, looked up, canonical isoform): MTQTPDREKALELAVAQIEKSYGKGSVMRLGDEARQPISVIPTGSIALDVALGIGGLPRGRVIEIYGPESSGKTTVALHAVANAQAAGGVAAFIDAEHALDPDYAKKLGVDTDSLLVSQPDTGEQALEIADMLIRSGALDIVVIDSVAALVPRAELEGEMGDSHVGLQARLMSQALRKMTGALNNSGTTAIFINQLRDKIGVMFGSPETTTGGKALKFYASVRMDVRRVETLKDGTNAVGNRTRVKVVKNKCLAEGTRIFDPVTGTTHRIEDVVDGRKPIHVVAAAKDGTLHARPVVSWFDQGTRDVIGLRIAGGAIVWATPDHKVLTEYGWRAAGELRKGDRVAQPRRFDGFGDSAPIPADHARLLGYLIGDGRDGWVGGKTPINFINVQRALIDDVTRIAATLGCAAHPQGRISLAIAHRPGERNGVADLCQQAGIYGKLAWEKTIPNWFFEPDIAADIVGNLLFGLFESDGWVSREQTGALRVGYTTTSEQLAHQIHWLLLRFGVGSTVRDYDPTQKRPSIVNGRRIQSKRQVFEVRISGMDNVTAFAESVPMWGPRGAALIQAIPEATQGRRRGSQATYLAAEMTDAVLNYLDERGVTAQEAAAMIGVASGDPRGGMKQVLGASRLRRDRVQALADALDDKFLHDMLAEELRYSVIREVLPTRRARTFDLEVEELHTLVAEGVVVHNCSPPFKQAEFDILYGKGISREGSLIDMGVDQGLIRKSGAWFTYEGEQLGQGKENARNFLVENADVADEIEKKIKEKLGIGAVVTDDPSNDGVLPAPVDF
UGM FP inh = blocks M. tuberculosis UGM enzyme. actives 0.06% (n = 320,000). purified UGM, fluorescence polarization probe displacement. inhibition, % at 10 µM. P9WIQ1; in the data active = inhibition above about 10%, passing the limit was not always enough
FBA Mtb inh = Mtb fructose-bisphosphate aldolase inhibition; purified M. tuberculosis FBA, fluorescence read-out; actives 2.3% (n = 360,000); inhibition, % at 1 µM; AID 588726
GDH-TPI counter-1 = GDH-TPI coupled enzyme inhibition counter-screen; AID 588335; actives 1.2% (n = 360,000); GDH-TPI coupled enzyme counterscreen, NADH absorbance; inhibition, % at 4.8 µM; in the data active = inhibition above about 30%
Rv3671c inh = Rv3671c (M. tuberculosis) protease inhibition; P9WHR9; inhibition, % at 5.96 µM; actives 0.048% (n = 320,000); AID 2606; in the data active = inhibition above about 38%;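 note: extracellular domain of Rv3671c used as enzyme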
Mtb FBA confirm = confirmation of M. tuberculosis fructose-bisphosphate aldolase inhibitors. shares compounds with FBA Mtb inh. inhibition, % at 1 µM. actives 78% (n = 5,600). AID 651616. purified M. tuberculosis FBA, fluorescence read-out
GDH-TPI counter-2 = counter-screen for M. tuberculosis FBA inhibitors: GDH-TPI coupled enzyme inhibition; GDH-TPI coupled enzyme counterscreen, fluorescence; inhibition, % at 1 µM; actives 81% (n = 5,600); AID 652141; shares compounds with FBA Mtb inh; in the data active = inhibition above about 10%
Of the large screens only hits and unclear results are named; the others gave an inactive call (follow-up assays come after a bar, where shown). Rows were chosen to be rich in hits. Some 4% of all compounds tested hit in one or more screens of this group. Cut-off read from the data, not from the text of the source, unless noted: active = inhibition above about 27%; inactive = the rest.

CCN(CC)S(=O)(=O)c1ccc(Cl)c(C(=O)Oc2cccnc2)c1	none
CN=C(Nc1ccc(C(=O)OC)s1)c1ccccc1	none
CNc1cncc(-c2ccccc2CO)n1	FBA Mtb inh 73.4 (no result: Mtb betalactam, RecA splice inh, UGM FP inh, Rv3671c inh) | Mtb FBA confirm active | GDH-TPI counter-2 active
CC[C@@H](C)[C@H](NC(=O)CNC(=O)Cc1c(C)c2c(cc(C)c3c(C)coc32)oc1=O)C(=O)O	FBA Mtb inh 82.5 | Mtb FBA confirm 50.0 | GDH-TPI counter-2 34.7
COc1ncnc2c1N[C@@](C)(O)c1c(F)c(F)c(F)c(F)c1S2	none
O=c1oc(CCCO)cc2ccc(C#Cc3ccsc3)cc12	FBA Mtb inh 57 (no result: RecA splice inh) | Mtb FBA confirm 87 | GDH-TPI counter-2 73
CC1CCCCC1NC(=O)CCNS(=O)(=O)c1ccc(Cl)cc1 (configuration not stated)	none
COc1ccccc1N1C(=O)C(Cl)=C(N2CCCC2)C1=O	none
O=c1oc(Nc2cccc(Cl)c2)nc2ccccc12	FBA Mtb inh 47.8 | Mtb FBA confirm 34.1 | GDH-TPI counter-2 18.1
Cc1ccc(S(=O)(=O)/N=C2/NC(=O)/C(=C/c3ccncc3)S2)cc1	none (no result: FBA Mtb inh, GDH-TPI counter-1)
COc1cc2ccccc2cc1C(=O)OCC(=O)N1CCOCC1	FBA Mtb inh 52 | Mtb FBA confirm 180 | GDH-TPI counter-2 156
CC1Oc2ccc(C#N)cc2N(Cc2cccc(F)c2)C1=O (configuration not stated)	none (no result: Mtb betalactam, RecA splice inh, UGM FP inh, Rv3671c inh)
CNc1nccc(-c2ccc(F)cc2)c1C#N	FBA Mtb inh 32 | Mtb FBA confirm 145 | GDH-TPI counter-2 96
O=c1c2c([nH]c3ccccc13)CCC2	none
O=C(NCCN1CCOCC1)C(=O)NCc1ccco1	none
CN1CCCc2cc3c(C(F)(F)F)cc(=O)oc3nc21	FBA Mtb inh 30 | Mtb FBA confirm 130 | GDH-TPI counter-2 111
Cc1cc(C)n2nc(-c3ccsc3-n3c(C)ccc3C)cc2n1	FBA Mtb inh 46 | Mtb FBA confirm 61 | GDH-TPI counter-2 27
Cc1cc(Br)ccc1NC(=O)CN(C)C(=O)c1cc(S(=O)(=O)N(C)C)ccc1N1CCCC1	none
CN(CC(=O)NCc1ccccc1Cl)S(=O)(=O)c1cccs1	none (no result: RecA splice inh)
NC(=O)C1CC12c1ccccc1-c1ccccc12 (configuration not stated)	none
Cc1ccc2nc(-c3ccc(NC(=O)COC(=O)c4cncc(Br)c4)cc3)sc2c1	FBA Mtb inh 40 (no result: Mtb betalactam, UGM FP inh, Rv3671c inh) | Mtb FBA confirm 33 | GDH-TPI counter-2 26
CCCOc1ccc(-c2nc3c(c(=O)[nH]c(=O)n3Cc3ccccc3)n2CCO)cc1OCC	FBA Mtb inh 38.4 | Mtb FBA confirm inactive | GDH-TPI counter-2 inactive
N#Cc1cc(-c2ccccc2)oc1/N=C/c1ccccc1O	FBA Mtb inh 59 | Mtb FBA confirm 45 | GDH-TPI counter-2 29
COc1cc(OC)cc(-c2c(-c3cccs3)c3cc(-c4ccc(OC)c(OC)c4)ccc3n2C)c1	FBA Mtb inh 32 (no result: RecA splice inh) | Mtb FBA confirm active | GDH-TPI counter-2 170
c1csc(-c2cnc3ccccc3n2)c1	FBA Mtb inh 63.1 | Mtb FBA confirm inactive | GDH-TPI counter-2 inactive
COCCNC(=O)[C@H](CSCc1ccccc1)N1Cc2ccccc2C1=O	none
O=C(NCc1ccc(Cl)cc1Cl)C1CCN(S(=O)(=O)c2ccc3c(c2)OCCCO3)CC1	none
CC(=O)N/N=C/c1c(C)[nH]n(-c2ccccc2)c1=O	none (no result: RecA splice inh)
O=C(CCN1C(=O)/C(=C/c2cccs2)SC1=S)N1CCCCC1	none
COc1cccc(-c2nc(-c3ccc4c(c3)-c3ccccc3S4(=O)=O)c(-c3ccccc3)[nH]2)c1OC	FBA Mtb inh 30.7 | Mtb FBA confirm inactive | GDH-TPI counter-2 inactive
COc1cccc(-c2nnc(-c3ccco3)o2)c1	FBA Mtb inh 61.5 (no result: UGM FP inh) | Mtb FBA confirm active | GDH-TPI counter-2 active
CC(=O)c1cnc2nc(SCc3ccccc3)nn2c1C	none
CC(C)CCN(CCC(C)C)CC(O)Cn1c2ccccc2c(=O)c2ccccc21 (configuration not stated)	FBA Mtb inh 30.9 | Mtb FBA confirm 45.1 | GDH-TPI counter-2 35.0
Cc1nc2ccccc2n1C1CCN(CC(=O)NCc2ccc(F)cc2)CC1	none
CCCn1c(CCC(=O)O)ccc1-c1ccc(OC)cc1	FBA Mtb inh 30 | Mtb FBA confirm active | GDH-TPI counter-2 active
CC(=O)NN1C(=O)/C(=C\c2ccc(O)cc2)SC1=S	none
Nc1c(C(=O)Nc2ccccc2F)sc2nc(-c3ccco3)ccc12	FBA Mtb inh 40, GDH-TPI counter-1 32 | Mtb FBA confirm 50 | GDH-TPI counter-2 43
Cc1ccc(Nc2nc(CSc3nnc(-c4cccnc4)n3-c3ccccc3C)cs2)cc1	none
CCOc1ncccc1C(=O)OCC(=O)N1CCN(S(=O)(=O)c2ccc(Cl)cc2)CC1	none
COc1c2ccc(C(=O)NCc3cc(C(F)(F)F)cc(C(F)(F)F)c3)cc2nn1C	FBA Mtb inh 46 | Mtb FBA confirm 97 | GDH-TPI counter-2 73
CCNC(=O)c1c(O)c2ccccc2[nH]c1=O	FBA Mtb inh 48 | Mtb FBA confirm 180 | GDH-TPI counter-2 141
O=C(N/N=C/C=C\c1ccccc1[N+](=O)[O-])c1ccccn1	none
CC(=O)COc1cc(C)cc2oc(=O)c(C)c(C)c12	FBA Mtb inh 38 | Mtb FBA confirm active | GDH-TPI counter-2 active
O=C(CSCc1c(Cl)cccc1Cl)NCc1ccccn1	none
CC1CCN(C(=O)CCNS(=O)(=O)c2ccccc2)CC1	none
CCNC(=S)Nc1cccc(NC(=O)c2ccccc2O)c1	FBA Mtb inh 37 | Mtb FBA confirm inactive | GDH-TPI counter-2 inactive
CC(C)(C)c1cc(NC(=O)COC(=O)c2nccnc2N)n(-c2ccccc2)n1	Mtb betalactam inconclusive, FBA Mtb inh 87 | Mtb FBA confirm 47 | GDH-TPI counter-2 36
COc1ccc(NC(=O)C2(C)Cc3c(-c4ccc(NC(C)=O)cc4)ccnc3O2)cc1 (configuration not stated)	none (no result: Mtb betalactam, RecA splice inh, UGM FP inh, Rv3671c inh)
Cc1ccc(C2NC(=O)c3c(sc4c3CCN(C)C4)N2)s1 (configuration not stated)	FBA Mtb inh 45 | Mtb FBA confirm 69 | GDH-TPI counter-2 71
O=C(NNC(=O)c1ccc2ccccc2c1O)Nc1ccc(F)cc1	FBA Mtb inh 37 | Mtb FBA confirm active | GDH-TPI counter-2 174
COc1cc(OC)c(OC)cc1/C=C/c1cc(C(=O)O)c2ccccc2n1	none
O=c1nc(-c2ccccc2Cl)c2cc(F)ccc2[nH]1	FBA Mtb inh 53 | Mtb FBA confirm 53 | GDH-TPI counter-2 46
